Assay results reported in PubChem BioAssay AID1508600 (Functional Genomics Laboratory (NCATS/FGL), 2020).
About 3,700 (7%) of roughly 53,000 sequences were called active.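 Rule for the calls: active = gene knockdowns whose robust z-score for IL-1 alpha signal is at least 2 or at most -2, so actives lie on both sides; inactive = the rest.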 This excerpt belongs to a sample that is enriched for actives.

Experiment: Components of the Cytosolic LPS Sensing Pathway: Gene Identification via Genome-wide siRNA Screen;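 note: robust z of the log signal after scaling to non-targeting control siRNA wells of the plate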
Conditions: RAW264.7 macrophages, IL-1a HTRF, actives lie on both sides, screened at 100 nM (by protocol), cells primed 5 h with Pam3CSK4 first
Summary of the method: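 Read-out: IL-1a HTRF on supernatant, divided by plate negative-control median ×100, log-transformed and converted to robust z-score. Cells were RAW264.7 given 100 nM siRNA, Pam3CSK4-primed 5 hours, then LipidA-transfected 24 hour.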
For CGGACACACAGUUGAUCCGTT against Cct6b, the z-score was -2.15 (active).
With CCAAGUUAGUCUGCGUAUUTT against Zfp979 the z-score was -0.52 (inactive).
For GCUCAAGAGUCUAACUCCCTT against Serinc4, the z-score was 0.558 (inactive).
In the case of CCCACAGAAUCACUCCAAGTT against Utp14a, the z-score is reported as -0.211 (inactive).
For GCUCCUCAUGAUAUUGGCCTT against Nagk, the z-score was 0.239 (inactive).
With GGAUGUGGAGCAAGUGAAGTT against Stx1b the z-score was -2.05 (active).
For GGAUAACUGCUUCAUUUCCTT against Agbl1, the z-score was 0.62 (inactive).
In the case of CGGCCUUCUCUACAAAUCATT against Rbfa, the z-score is reported as 0.816 (inactive).
In the case of GUAUGUUUGGGCUUAGCCUTT against Olfr1348, the z-score is reported as -1.21 (inactive).
With GGAUUUUGACAGUCUGUGUTT against Endou the z-score was -0.438 (inactive).
In the case of GGGAGAAACCUGUGCAAAUTT against Serpinb6c, the z-score is reported as 0.459 (inactive).
In the case of GAAGAGACCUUCACAAAGUTT against Hnrnpll, the z-score is reported as -1.52 (inactive).
With GGCCUUUGGGACAUGUGUGTT against Olfr552 the z-score was -2.05 (active).
With GAUCGAAGCCUAAGACCGCTT against Cypt3 the z-score was -0.578 (inactive).
For GCAUUUGAAUCGACUACAGTT against Vti1b, the z-score was 0.691 (inactive).
For CCUAUAUCAUCAUGGUUUGTT against Tmx1, the z-score was 2.4 (active).
For GGACCAGUUUAUCCAGCACTT against Mc3r, the z-score was -0.699 (inactive).
In the case of GGUUACCUAUUGGAUGACATT against Muc19, the z-score is reported as -1.43 (inactive).
For GGUUGGAAAUGACUAAUAATT against Slco6c1, the z-score was -1.01 (inactive).
For GCUGUGCCCUAAAGACUGGTT against Clec2m, the z-score was 2.27 (active).
In the case of GCCAAAAGUCGAGCACCUCTT against Lrrc8d, the z-score is reported as 0.43 (inactive).
With CCGUGUAAGGUGUGGAGUGTT against Mcat the z-score was -2.27 (active).
In the case of GGAGAAAAGGGUGCUGAAGTT against Ybx3, the z-score is reported as 2.85 (active).
In the case of “CCUAGAGGAUUCAGAUCAATT against Pnmal1”, the z-score is reported as 2.24 (active).
With GAAGGCCAAUGAUCGGGAGTT against Neurog3 the z-score was -2.1 (active).
In the case of GGGAAAGUCGAGCUUUUUCTT against Ifi44l, the z-score is reported as 0.0658 (inactive).
In the case of GCAAGGUGACAUCAGAAGUTT against Flot2, the z-score is reported as -0.709 (inactive).
In the case of UGGAUACUCUAUCUCAAGCTT against Serpinb9g, the z-score is reported as -0.479 (inactive).
For GCCUUUAUAGGAUUUCAAATT against Ppp2r5e, the z-score was 0.678 (inactive).
For GGAUCGAUCUGACAUCAAATT against Epyc, the z-score was -0.31 (inactive).
For GGGUGAAAAAGGAAUAAAGTT against Col7a1, the z-score was 0.344 (inactive).
With CCUUUCAGACCAGUUCAUUTT against Ppp1r17 the z-score was 0.193 (inactive).
For “GGUCAUGUCCAUCCCAAAGTT against Ficd”, the z-score was 1.15 (inactive).
With CCCAAAGAUAGAGCUCUGUTT against Sec61a2 the z-score was -1.94 (inactive).
With GGCUGAAAAGAAAAACAGATT against Rgs5 the z-score was -0.378 (inactive).
In the case of GAAAUGCAAGACUCUGCACTT against 1700020L24Rik, the z-score is reported as -2.66 (active).
For GCAAUUAGUAUCUAUUACCTT against Txndc17, the z-score was -0.448 (inactive).
For GGUGCUAAUGACCUUUGAATT against Dbp, the z-score was -1.5 (inactive).
For GGAUGUUGUGGGAAAUGACTT against Plaat1, the z-score was -0.27 (inactive).
For GGUUAUUUCUCUCUCCCUATT against Creld1, the z-score was 0.524 (inactive).
With GCUGUUGAUUGUAAGCAAUTT against Mtap the z-score was 0.0958 (inactive).
For GGUCCACUGAUUCUGAUAATT against Cyp4a31, the z-score was 1.79 (inactive).
With GGCCGACUUGAUCAAUAACTT against Hsp90aa1 the z-score was -0.164 (inactive).
In the case of GGAUAAGUGGUCUGCACUATT against Ube2c, the z-score is reported as -0.412 (inactive).
In the case of CCUAUUUUAACCUUACGUGTT against Bdh1, the z-score is reported as -0.443 (inactive).
With GGUUGGCACAACUGUGUACTT against Cr2 the z-score was -0.0754 (inactive).
For GGAGAAAGUCUUUGUGAACTT against Lipc, the z-score was -1.1 (inactive).
For GGAUUAUGGUACCAAGCGCTT against Umps, the z-score was 1.21 (inactive).
In the case of GAGUUGUACUCUUCACUAUTT against Olfr497, the z-score is reported as -2.6 (active).
For GGAGUCAGUACUGUAAAAUTT against Rin2, the z-score was -1.91 (inactive).
With GGAUUAUGUAGAGGCCCAATT against Gngt2 the z-score was -2.63 (active).
In the case of GGAAGAUGACAACUUAUCUTT against Abcc8, the z-score is reported as -0.854 (inactive).
With CGUUUGCUCUAAAGCCAGGTT against Smagp the z-score was 0.886 (inactive).
In the case of GGCAGAGGAAAUCAUGAAGTT against Clpp, the z-score is reported as -1.05 (inactive).
In the case of GGAUCACUGACUUUGAAUUTT against Mob2, the z-score is reported as -0.654 (inactive).
In the case of CGGAUUAGUAUAAAUGUAGTT against Prss16, the z-score is reported as -0.109 (inactive).
For CCUAGAUUAAAUACUCGGATT against Saxo2, the z-score was 1.45 (inactive).
With AGGGCACAAAAGGUGACAATT against Rph3al the z-score was -0.887 (inactive).
For GGAAAACUACUAAAAAGUCTT against Zfp938, the z-score was -0.31 (inactive).
In the case of GGUUUGGCAGAAGUGCAUGTT against Npff, the z-score is reported as -0.801 (inactive).
With GGGCUUUGUUUCCAAGUUGTT against Muc15 the z-score was -0.285 (inactive).
In the case of GGAGUUCUGUCCAUUUUGATT against Olfr1198, the z-score is reported as 0.45 (inactive).
In the case of GGAGAAAAUCAAACCAGAUTT against Ddx19b, the z-score is reported as 0.823 (inactive).
With GGAAGGGCAAGUUAUGAAATT against Fgf14 the z-score was 0.0843 (inactive).
With GGAUAUCCUUUCAAUAGAATT against Mcf2 the z-score was -0.225 (inactive).
For GCAAGUCCUCUACCUUCUCTT against Vmn1r210, the z-score was -1.65 (inactive).
In the case of GGUUUCAAGAAAGAUAUGATT against Cntnap5b, the z-score is reported as -0.891 (inactive).
For GGUUCAAGUGACCAAGUUCTT against Odf3, the z-score was -0.487 (inactive).
For GCACCAUGUAUACAAAAGATT against Pcdhb3, the z-score was 0.0679 (inactive).
